The results in this text go back to publication PMC7862700, “An all-to-all approach to the identification of sequence-specific readers for epigenetic DNA modifications on cytosine”.

What all share (experiment): DAPPL (digital affinity profiling via proximity ligation, sequencing); 10 mM Tris-HCl pH 7.5, 50 mM NaCl, 1 mM DTT, 4% glycerol, room temperature, 30 min; GST-TFs on glutathione beads, 16-mer random dsDNA library, 0.1% formaldehyde crosslink after washing; high values mean tight binding
The target of one test is T1, FEV (Homo sapiens, UniProt Q99581 1-238).
T1 sequence: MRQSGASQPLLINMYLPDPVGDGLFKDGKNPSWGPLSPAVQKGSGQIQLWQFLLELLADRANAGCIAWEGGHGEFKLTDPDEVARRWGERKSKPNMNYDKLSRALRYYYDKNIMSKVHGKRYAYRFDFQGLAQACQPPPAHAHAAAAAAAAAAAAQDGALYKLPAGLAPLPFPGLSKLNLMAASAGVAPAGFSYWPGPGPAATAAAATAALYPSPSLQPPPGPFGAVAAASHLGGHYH
Particulars: protein: recombinant; tags: N-terminal GST; dsDNA, one strand shown. The essentials:
(§1)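 Beads coated with glutathione captured GST-fused human transcription factors that had been expressed in yeast, and the factors were then given DNA barcodes and pooled with a tag-only sample. The pools were incubated with 200 nmole of a random double-stranded 16-mer DNA library in Tris/NaCl/DTT/glycerol buffer for 30 min at room temperature, washed, crosslinked with 0.1% formaldehyde and proximity-ligated with BsaI/T4 ligase at 37 °C for 1 h. PCR amplification and Illumina NextSeq500 sequencing came last. Binding signal is each hexamer's read frequency for a factor divided by its frequency for the tag-only sample.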

The next test addresses ETV5 (Homo sapiens, UniProt P41161 1-510). Particulars: protein: recombinant; tags: N-terminal GST; dsDNA, one strand shown. The essentials: as §1
The next test deals with HSF1 (Homo sapiens, UniProt Q00613 1-529). Particulars: protein: recombinant; tags: N-terminal GST; chain copies: 3; dsDNA, one strand shown. Summed up: as §1
Sequence of HSF1 (Q00613 whole entry): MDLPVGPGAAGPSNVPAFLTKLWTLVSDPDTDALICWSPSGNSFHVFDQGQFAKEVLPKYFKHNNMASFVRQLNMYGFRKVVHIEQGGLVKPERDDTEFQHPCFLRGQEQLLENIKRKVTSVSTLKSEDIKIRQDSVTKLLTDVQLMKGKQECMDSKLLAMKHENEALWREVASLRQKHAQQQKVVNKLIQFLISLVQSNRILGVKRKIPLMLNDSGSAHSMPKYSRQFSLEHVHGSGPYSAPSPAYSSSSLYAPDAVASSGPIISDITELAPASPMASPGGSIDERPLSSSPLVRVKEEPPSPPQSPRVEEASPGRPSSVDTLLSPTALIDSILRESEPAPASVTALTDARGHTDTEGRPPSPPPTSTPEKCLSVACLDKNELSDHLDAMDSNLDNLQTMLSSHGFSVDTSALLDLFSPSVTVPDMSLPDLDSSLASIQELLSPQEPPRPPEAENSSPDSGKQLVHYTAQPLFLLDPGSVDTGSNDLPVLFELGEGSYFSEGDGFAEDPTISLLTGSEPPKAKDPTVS
A further test concerns the target T2, SPIC (Homo sapiens, UniProt Q8N5J4 1-248).
T2 sequence: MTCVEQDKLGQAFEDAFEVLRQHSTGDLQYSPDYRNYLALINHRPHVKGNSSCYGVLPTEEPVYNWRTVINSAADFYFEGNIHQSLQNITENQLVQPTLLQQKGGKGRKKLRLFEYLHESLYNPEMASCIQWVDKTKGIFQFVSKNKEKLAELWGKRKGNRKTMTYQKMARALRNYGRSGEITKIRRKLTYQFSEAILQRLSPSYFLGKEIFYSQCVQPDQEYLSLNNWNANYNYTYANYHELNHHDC
Particulars: protein: recombinant; tags: N-terminal GST; dsDNA, one strand shown. Summed up: as §1

A further test addresses ELF4 (Homo sapiens, UniProt Q99607 1-663). Particulars: protein: recombinant; tags: N-terminal GST; dsDNA, one strand shown. Summed up: as §1
Another test addresses T3, ELK4 (Homo sapiens, UniProt P28324-2 1-405).
T3 sequence: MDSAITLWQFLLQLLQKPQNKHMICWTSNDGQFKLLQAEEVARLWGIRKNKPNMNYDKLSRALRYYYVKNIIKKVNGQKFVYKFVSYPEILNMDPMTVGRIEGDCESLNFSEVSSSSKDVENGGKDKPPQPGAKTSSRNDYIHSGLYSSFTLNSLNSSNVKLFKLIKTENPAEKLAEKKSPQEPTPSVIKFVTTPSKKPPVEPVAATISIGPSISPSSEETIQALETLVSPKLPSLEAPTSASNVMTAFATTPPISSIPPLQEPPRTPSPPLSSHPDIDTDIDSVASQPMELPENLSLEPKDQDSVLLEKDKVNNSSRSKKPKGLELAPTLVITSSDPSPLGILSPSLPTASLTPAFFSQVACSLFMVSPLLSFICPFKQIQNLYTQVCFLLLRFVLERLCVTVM
Particulars: protein: recombinant; tags: N-terminal GST; dsDNA, one strand shown. The essentials: as §1

A further test concerns the target T4, ETV2 (Homo sapiens, UniProt O00321 1-342).
T4 sequence: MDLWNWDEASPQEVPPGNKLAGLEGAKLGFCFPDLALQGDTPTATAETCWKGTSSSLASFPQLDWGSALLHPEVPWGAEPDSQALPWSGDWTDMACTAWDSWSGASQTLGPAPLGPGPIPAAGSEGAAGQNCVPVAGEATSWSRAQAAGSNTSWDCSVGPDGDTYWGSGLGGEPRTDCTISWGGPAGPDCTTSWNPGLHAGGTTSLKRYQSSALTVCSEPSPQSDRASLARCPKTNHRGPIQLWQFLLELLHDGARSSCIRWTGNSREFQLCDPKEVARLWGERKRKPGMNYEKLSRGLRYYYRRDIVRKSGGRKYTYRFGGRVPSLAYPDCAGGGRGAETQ
The settings on record: protein: recombinant; tags: N-terminal GST; dsDNA, one strand shown. Summed up: as §1

The next test deals with T5, ELF3 (Homo sapiens, UniProt P78545 1-371).
T5 sequence: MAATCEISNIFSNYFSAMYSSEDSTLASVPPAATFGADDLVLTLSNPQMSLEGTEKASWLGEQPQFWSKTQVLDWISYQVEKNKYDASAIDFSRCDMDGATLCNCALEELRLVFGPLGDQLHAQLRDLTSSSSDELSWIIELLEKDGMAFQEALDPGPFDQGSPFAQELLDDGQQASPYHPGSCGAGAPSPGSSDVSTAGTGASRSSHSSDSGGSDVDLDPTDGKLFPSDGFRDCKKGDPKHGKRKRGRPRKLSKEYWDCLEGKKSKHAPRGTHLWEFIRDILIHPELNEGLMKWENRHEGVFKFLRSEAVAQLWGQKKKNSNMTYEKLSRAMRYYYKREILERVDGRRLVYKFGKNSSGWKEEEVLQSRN
Particulars: protein: recombinant; tags: N-terminal GST; dsDNA, one strand shown. Summed up: as §1

The next test addresses CRX (Homo sapiens, UniProt O43186 1-299). The settings on record: protein: recombinant; tags: N-terminal GST; dsDNA, one strand shown. The essentials:
as §1

The next test concerns the target ETV1 (Homo sapiens, UniProt P50549 1-477). Particulars: protein: recombinant; tags: N-terminal GST; dsDNA, one strand shown. Summed up: as §1
In a further test the target is T6, ERF (Homo sapiens, UniProt P50548 1-548).
T6 sequence: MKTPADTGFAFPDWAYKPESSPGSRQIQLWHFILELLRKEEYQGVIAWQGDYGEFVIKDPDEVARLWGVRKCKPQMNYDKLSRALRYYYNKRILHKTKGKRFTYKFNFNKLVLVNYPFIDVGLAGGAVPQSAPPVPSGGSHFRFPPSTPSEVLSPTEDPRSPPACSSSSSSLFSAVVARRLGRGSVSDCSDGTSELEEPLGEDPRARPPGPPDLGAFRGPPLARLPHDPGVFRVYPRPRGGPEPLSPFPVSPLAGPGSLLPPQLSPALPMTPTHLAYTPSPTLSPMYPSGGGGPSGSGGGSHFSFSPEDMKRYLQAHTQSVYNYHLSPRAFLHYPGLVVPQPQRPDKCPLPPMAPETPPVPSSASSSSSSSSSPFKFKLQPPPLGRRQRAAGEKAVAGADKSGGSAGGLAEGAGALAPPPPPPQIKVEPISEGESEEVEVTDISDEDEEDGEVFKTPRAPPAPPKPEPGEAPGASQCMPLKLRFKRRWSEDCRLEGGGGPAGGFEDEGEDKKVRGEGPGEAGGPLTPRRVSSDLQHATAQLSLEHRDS
Particulars: protein: recombinant; tags: N-terminal GST; dsDNA, one strand shown. Summed up: as §1

In a further test the target is T7, ETV3L (Homo sapiens, UniProt Q6ZN32 1-361).
T7 sequence: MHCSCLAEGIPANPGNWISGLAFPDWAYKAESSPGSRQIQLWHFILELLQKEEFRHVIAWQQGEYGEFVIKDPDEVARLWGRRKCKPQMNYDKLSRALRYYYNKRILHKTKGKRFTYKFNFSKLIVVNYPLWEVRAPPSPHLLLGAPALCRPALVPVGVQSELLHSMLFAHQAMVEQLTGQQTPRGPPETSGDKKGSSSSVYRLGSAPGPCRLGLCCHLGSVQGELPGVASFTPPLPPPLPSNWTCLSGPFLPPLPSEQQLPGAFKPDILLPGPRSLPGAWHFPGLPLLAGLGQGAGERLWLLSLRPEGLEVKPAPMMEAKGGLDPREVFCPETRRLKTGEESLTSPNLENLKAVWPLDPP
The settings on record: protein: recombinant; tags: N-terminal GST; dsDNA, one strand shown. The essentials: as §1

The target in another test is T8, ETS2 (Homo sapiens, UniProt P15036 1-469).
T8 sequence: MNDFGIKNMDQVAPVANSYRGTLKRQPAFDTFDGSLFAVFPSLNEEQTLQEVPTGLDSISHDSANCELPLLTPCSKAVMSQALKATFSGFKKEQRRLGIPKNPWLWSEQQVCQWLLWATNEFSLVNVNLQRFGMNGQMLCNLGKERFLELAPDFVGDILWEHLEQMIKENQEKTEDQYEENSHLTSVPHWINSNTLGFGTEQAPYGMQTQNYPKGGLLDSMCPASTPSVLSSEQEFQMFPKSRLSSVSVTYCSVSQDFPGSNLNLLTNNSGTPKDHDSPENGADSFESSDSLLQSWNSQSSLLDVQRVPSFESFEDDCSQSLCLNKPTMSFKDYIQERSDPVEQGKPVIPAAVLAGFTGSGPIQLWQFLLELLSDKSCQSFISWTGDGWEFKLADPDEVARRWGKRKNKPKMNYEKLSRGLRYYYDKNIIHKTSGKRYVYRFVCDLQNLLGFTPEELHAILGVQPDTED
The settings on record: protein: recombinant; tags: N-terminal GST; dsDNA, one strand shown. Summed up: as §1

The next test deals with T9, SPDEF (Homo sapiens, UniProt O95238 1-335).
T9 sequence: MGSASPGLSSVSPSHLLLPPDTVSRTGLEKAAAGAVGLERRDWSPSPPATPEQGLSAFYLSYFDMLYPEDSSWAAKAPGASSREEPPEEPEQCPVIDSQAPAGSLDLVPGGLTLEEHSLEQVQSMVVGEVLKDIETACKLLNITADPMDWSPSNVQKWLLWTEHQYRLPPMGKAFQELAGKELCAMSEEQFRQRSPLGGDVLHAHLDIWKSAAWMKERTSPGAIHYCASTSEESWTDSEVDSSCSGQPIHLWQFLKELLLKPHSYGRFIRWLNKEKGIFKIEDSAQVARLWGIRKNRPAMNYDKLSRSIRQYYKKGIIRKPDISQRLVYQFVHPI
Particulars: protein: recombinant; tags: N-terminal GST; dsDNA, one strand shown. The essentials: as §1

A further test addresses T10, ETV7 (Homo sapiens, UniProt Q9Y603 1-341).
T10 sequence: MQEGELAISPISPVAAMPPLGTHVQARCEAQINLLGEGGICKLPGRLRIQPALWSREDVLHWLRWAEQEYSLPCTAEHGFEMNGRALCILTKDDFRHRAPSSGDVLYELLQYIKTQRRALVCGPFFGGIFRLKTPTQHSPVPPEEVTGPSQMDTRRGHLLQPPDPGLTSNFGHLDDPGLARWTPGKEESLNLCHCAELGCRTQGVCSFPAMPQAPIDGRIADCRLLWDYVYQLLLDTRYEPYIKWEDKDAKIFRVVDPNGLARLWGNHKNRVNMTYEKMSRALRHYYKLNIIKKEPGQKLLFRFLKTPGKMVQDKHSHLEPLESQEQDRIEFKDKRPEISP
The settings on record: protein: recombinant; tags: N-terminal GST; dsDNA, one strand shown. The essentials: as §1

The target of the next test is T11, ELF5 (Homo sapiens, UniProt Q9UKW6-2 1-255).
T11 sequence: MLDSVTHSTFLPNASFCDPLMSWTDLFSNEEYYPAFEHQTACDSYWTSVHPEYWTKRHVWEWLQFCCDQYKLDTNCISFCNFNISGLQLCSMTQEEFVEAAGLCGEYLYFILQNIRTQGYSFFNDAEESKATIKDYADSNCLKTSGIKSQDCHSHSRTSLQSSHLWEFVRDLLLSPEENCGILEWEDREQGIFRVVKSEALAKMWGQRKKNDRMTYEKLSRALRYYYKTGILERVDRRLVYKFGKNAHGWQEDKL
The settings on record: protein: recombinant; tags: N-terminal GST; dsDNA, one strand shown. Summed up: as §1

For another test, the target named is T12, ETV3 (Homo sapiens, UniProt P41162-2 1-143).
T12 sequence: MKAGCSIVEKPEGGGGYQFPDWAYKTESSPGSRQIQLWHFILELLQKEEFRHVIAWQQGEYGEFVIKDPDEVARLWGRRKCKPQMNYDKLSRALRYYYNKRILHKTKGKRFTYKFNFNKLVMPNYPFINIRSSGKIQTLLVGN
Particulars: protein: recombinant; tags: N-terminal GST; dsDNA, one strand shown. The essentials:
as §1

A further test concerns the target ETV6 (Homo sapiens, UniProt P41212 1-452). The settings on record: protein: recombinant; tags: N-terminal GST; dsDNA, one strand shown. Summed up: as §1

Sequence of ETV1 (P50549 whole entry): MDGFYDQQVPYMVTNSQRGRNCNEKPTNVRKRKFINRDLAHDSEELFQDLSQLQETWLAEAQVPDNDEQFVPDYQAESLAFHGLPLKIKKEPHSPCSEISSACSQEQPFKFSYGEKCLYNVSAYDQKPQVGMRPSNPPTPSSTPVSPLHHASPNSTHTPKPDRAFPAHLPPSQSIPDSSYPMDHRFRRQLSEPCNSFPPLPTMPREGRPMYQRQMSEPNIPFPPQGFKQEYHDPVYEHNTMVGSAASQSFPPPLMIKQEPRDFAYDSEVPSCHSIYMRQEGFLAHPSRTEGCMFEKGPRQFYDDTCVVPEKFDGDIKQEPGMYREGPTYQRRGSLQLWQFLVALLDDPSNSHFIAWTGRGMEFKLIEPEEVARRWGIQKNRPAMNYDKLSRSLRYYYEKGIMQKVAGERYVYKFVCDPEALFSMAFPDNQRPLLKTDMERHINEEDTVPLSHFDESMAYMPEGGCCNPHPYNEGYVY
Sequence of ETV6 (P41212 whole entry): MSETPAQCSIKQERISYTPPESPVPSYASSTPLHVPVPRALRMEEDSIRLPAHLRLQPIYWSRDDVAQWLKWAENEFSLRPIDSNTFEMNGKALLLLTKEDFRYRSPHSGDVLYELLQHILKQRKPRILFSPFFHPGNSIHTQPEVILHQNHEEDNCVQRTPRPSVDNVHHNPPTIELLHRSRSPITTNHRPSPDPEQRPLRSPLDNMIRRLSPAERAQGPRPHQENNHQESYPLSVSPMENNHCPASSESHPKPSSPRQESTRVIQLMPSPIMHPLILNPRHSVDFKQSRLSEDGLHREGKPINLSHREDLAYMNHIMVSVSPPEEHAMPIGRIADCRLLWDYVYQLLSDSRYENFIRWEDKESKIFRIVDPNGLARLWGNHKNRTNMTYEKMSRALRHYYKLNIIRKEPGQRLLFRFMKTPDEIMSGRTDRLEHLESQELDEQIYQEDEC
Sequence of ETV5 (P41161 whole entry): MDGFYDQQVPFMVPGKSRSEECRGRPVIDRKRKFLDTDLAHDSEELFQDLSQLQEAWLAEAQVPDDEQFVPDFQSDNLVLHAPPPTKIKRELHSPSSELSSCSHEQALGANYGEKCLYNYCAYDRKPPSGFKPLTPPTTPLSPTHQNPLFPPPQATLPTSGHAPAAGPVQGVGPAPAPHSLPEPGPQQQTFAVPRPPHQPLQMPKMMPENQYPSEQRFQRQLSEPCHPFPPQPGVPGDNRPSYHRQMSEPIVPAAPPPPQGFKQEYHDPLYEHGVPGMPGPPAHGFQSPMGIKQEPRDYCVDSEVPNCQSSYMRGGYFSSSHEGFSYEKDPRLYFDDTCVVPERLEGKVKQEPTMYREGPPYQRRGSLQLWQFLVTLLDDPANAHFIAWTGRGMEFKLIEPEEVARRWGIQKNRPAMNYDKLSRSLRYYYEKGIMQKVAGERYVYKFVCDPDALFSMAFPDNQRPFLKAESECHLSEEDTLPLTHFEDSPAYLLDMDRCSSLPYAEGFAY
Sequence of CRX (O43186 whole entry): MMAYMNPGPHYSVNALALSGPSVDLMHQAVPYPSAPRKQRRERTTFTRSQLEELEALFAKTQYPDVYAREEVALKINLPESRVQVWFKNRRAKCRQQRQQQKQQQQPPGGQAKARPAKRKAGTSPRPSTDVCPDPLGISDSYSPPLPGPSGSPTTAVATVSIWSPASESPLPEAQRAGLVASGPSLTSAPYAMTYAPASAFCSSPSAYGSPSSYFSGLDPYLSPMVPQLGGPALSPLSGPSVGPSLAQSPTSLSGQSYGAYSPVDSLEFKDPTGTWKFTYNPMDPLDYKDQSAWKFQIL
Sequence of ELF4 (Q99607 whole entry): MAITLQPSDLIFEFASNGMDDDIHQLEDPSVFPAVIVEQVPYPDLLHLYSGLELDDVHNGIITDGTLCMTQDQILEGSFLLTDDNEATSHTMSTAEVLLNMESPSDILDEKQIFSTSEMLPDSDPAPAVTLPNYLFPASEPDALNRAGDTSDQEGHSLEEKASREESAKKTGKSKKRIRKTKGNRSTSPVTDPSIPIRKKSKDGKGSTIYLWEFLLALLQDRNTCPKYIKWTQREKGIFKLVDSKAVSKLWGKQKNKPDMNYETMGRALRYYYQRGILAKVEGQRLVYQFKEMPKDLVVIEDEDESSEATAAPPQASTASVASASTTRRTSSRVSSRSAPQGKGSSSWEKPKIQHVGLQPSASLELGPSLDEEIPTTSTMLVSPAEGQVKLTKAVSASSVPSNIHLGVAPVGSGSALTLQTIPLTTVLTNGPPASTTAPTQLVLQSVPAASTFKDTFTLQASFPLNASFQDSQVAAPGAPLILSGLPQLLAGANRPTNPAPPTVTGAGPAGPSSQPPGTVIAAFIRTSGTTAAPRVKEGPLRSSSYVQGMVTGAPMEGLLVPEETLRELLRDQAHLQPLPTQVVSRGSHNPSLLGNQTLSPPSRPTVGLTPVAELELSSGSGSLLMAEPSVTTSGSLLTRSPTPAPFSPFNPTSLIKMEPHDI

As for ATGTCT, the binding signal is 1.27 fold enrichment (6-mer frequency, TF over GST control) in the test with FEV; 1.36 fold enrichment (6-mer frequency, TF over GST control) with ETV5; 1.17 fold enrichment (6-mer frequency, TF over GST control) with HSF1; 1.27 fold enrichment (6-mer frequency, TF over GST control) with SPIC; 1.28 fold enrichment (6-mer frequency, TF over GST control) with ELF4; 1.07 fold enrichment (6-mer frequency, TF over GST control) with ELK4. Besides, the binding signal in the test with ETV2 is 1.26 fold enrichment (6-mer frequency, TF over GST control); with ELF3, 1.08 fold enrichment (6-mer frequency, TF over GST control); with CRX it was 1.18 fold enrichment (6-mer frequency, TF over GST control); in the test with ETV1 it was 1.23 fold enrichment (6-mer frequency, TF over GST control); in the test with ERF, 1.38 fold enrichment (6-mer frequency, TF over GST control); in the test with ETV3L it was 1.27 fold enrichment (6-mer frequency, TF over GST control). Further, the binding signal in the test with ETS2 is 1.28 fold enrichment (6-mer frequency, TF over GST control); with SPDEF, 1.26 fold enrichment (6-mer frequency, TF over GST control); with ETV7, 1.12 fold enrichment (6-mer frequency, TF over GST control); with ELF5 it was 1.35 fold enrichment (6-mer frequency, TF over GST control); with ETV3, 1.26 fold enrichment (6-mer frequency, TF over GST control); with ETV6, 1.23 fold enrichment (6-mer frequency, TF over GST control).
